Assay results: PubChem BioAssay (Tox21)
Records with an inconclusive call do not appear. A call without a number means that no potency is given here. Activity calls are given as the source filed them. Unless noted, calls follow the shape of the dose curve; as a rule, active = well fitted curve in the direction sought with a large enough effect in the repeat runs; inconclusive = weak or mixed curves; inactive = no such curve, though single readings can be large; an effect the other way counts as inactive or inconclusive.

Tests used:
[1] = qHTS assay to identify aromatase inhibitors - cell viability counter screen (AID 743084);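 also: cells stimulated with testosterone during compound exposure; nearly all actives have a fitted effect of over 55% in size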; also: potency is read from the fitted curve at half-maximal effect
[2] = target: Aryl hydrocarbon receptor (Homo sapiens) (UniProt P35869); assay: qHTS assay to identify small molecule that activate the aryl hydrocarbon receptor (AhR) signaling pathway (AID 743085); also: nearly all actives have a fitted effect of over 15% in size; also: potency is read from the fitted curve at half-maximal effect;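 as to activation: HG2L7.5c1 human HepG2 liver cells with stably integrated DRE-driven firefly reporter; series mostly up to about 70 µM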
Aryl hydrocarbon receptor (Homo sapiens), sequence (P35869 whole entry, looked up): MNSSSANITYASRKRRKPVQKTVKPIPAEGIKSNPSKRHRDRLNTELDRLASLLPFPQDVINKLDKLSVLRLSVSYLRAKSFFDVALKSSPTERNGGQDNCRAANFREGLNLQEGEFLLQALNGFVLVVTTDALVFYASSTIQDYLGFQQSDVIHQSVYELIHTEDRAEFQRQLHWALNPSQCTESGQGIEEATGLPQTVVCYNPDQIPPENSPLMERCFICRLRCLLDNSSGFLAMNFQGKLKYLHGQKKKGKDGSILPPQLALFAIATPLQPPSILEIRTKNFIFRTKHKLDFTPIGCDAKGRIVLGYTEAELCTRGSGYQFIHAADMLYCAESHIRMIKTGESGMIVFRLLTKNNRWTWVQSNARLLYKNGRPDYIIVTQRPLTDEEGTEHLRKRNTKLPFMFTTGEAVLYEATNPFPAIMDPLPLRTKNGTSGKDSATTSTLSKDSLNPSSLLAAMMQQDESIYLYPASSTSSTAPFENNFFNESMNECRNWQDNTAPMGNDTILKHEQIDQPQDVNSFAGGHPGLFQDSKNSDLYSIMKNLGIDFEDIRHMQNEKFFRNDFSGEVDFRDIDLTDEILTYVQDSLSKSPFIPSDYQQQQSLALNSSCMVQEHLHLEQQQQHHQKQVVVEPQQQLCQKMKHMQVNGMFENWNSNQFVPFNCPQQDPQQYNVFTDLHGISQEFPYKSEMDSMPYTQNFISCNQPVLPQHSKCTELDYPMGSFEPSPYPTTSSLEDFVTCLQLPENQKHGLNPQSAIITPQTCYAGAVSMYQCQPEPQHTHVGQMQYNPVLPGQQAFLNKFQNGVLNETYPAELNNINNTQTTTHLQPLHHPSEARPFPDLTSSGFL
Procedure, shortened: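 24 h compound exposure, 37C, HepG2-derived HG2L7.5c1 cells with DRE-responsive luciferase. Readouts: fluorescence viability, then luminescence at room temperature after 30 min.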

[3] = target: Peroxisome proliferator-activated receptor gamma (Homo sapiens) (UniProt P37231); assay: qHTS assay to identify small molecule agonists of the peroxisome proliferator-activated receptor gamma (PPARg) signaling pathway (AID 743094; active = well fitted activation curve with a large enough effect in the signal ratio in the repeat runs, not every such curve was filed as active; the % refers to the signal ratio)
Peroxisome proliferator-activated receptor gamma (Homo sapiens), sequence (P37231 whole entry, looked up): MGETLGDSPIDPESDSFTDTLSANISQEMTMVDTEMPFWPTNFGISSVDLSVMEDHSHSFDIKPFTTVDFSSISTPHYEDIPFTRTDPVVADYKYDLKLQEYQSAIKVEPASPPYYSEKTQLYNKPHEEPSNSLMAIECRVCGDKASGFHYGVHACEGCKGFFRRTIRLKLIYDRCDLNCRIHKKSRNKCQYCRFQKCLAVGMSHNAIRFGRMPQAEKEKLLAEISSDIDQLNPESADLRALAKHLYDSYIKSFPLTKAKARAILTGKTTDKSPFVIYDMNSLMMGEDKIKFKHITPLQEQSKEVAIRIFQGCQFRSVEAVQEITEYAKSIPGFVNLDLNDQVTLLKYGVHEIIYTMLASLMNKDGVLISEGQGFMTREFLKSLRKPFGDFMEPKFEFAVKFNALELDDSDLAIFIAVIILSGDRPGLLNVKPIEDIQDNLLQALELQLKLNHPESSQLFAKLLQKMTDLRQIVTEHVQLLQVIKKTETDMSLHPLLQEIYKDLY
Procedure, shortened: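 Following 5 h plating at 37C, PPARg-bla HEK293H cells receive compound or DMSO for 17 h; fluorescence intensity is recorded after LiveBLAzer B/G loading for 1 h at room temperature.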

[4] = qHTS assay to identify small molecule antagonists of the peroxisome proliferator-activated receptor gamma (PPARg) signaling pathway - cell viability counter screen (AID 743194); also: nearly all actives have a fitted effect of over 55% in size
Procedure, shortened: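 Viability was measured as CellTiter-Glo luminescence in GeneBLAzer PPARg UAS-bla HEK293H cells. These cells had been exposed 17 h at 37 C to compounds together with rosiglitazone at 50 nM final, with the beta-lactamase readout taken in the same wells.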

[5] = qHTS assay for small molecule activators of the heat shock response signaling pathway - cell viability counter screen (AID 743209); also: nearly all actives have a fitted effect of over 50% in size; also: potency is read from the fitted curve at half-maximal effect
Procedure, shortened: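 Counter screen for cytotoxicity in HeLa HSE-bla reporter cells. Treatment was 5 h at 37 C; viability was detected by luminescent ATP assay (CellTiter-Glo) in the same wells as the beta-lactamase read.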

[6] = qHTS assay for small molecule activators of the heat shock response signaling pathway (AID 743210; active = well fitted activation curve with a large enough effect in the signal ratio in the repeat runs, with a control signal flat, not every such curve was filed as active; the % refers to the signal ratio;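 also: HeLa cells with beta-lactamase reporter driven by heat shock elements; series mostly up to about 63 µM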)
Procedure, shortened: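 HeLa HSE-bla cells, overnight plating; cpd in DMSO 5 h, 37 C; LiveBLAzer B/G FRET substrate 2.5 h RT; fluorescence intensity read.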

[7] = qHTS assay to identify small molecule agonists of the peroxisome proliferator-activated receptor delta (PPARd) signaling pathway - cell viability counter screen (AID 743211); also: nearly all actives have a fitted effect of over 55% in size
Procedure, shortened: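 Luminescent ATP viability assay (CellTiter-Glo, 30 min RT) in UAS-bla HEK293H cells carrying the PPAR delta reporter construct, 3000 cells/well, after a 17 h compound treatment at 37 C.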

[8] = qHTS assay to identify small molecule that activate the aryl hydrocarbon receptor (AhR) signaling pathway - cell viability counter screen (AID 743086);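 also: HepG2 liver cells carrying the AhR DRE luciferase reporter; series mostly up to about 70 µM; nearly all actives have a fitted effect of over 45% in size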
Procedure, shortened: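 Cytotoxicity counter screen: CellTiter-Fluor signal (30 min, 37 C) in 4000 HepG2 cells/well carrying the DRE-luciferase reporter, following 24 h compound exposure at 37 C.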

[9] = target: Peroxisome proliferator-activated receptor gamma (Homo sapiens) (UniProt P37231); assay: qHTS assay to identify small molecule antagonists of the peroxisome proliferator-activated receptor gamma (PPARg) signaling pathway (AID 743191; calls by dose curve; also: series mostly up to about 63 µM; nearly all actives have a fitted effect of over 30% in size)
Procedure, shortened: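 Beta-lactamase reporter under UAS control in HEK293H PPARg-bla cells; compound treatment 17 h at 37C. Read-out: fluorescence intensity after 1 h room-temperature incubation with LiveBLAzer B/G FRET substrate.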

[10] = qHTS assay for small molecule agonists of the antioxidant response element (ARE) signaling pathway - cell viability counter screen (AID 743203; calls by dose curve; also: nearly all actives have a fitted effect of over 55% in size)
Procedure, shortened: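 Compounds in DMSO were pinned onto ARE-bla HepG2 cells plated 5 hrs earlier at 2,000 cells/well. Sixteen hours later at 37C/5% CO2, CellTiter-Glo was added and luminescence measured after 30 min at room temperature.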

[11] = qHTS assay to identify small molecule antagonists of the peroxisome proliferator-activated receptor delta (PPARd) signaling pathway - cell viability counter screen (AID 743213); also: nearly all actives have a fitted effect of over 50% in size; also: potency is read from the fitted curve at half-maximal effect
Procedure, shortened: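 HEK293H PPARd UAS-bla cells, 5 h pre-incubation, compound + L165041 300 nM final, 17 h 37 C; B/G FRET substrate 2 h RT; then CellTiter-Glo 30 min RT, luminescence.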

[12] = qHTS assay to identify small molecule agonists of the farnesoid-X-receptor (FXR) signaling pathway - cell viability counter screen (AID 743218); also: nearly all actives have a fitted effect of over 45% in size
Procedure, shortened: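 After 16 h at 37 C with test compounds, FXR-bla HEK 293T cells were given LiveBLAzer B/G substrate for 2 h at RT and then CellTiter-Glo; luminescence was taken after 30 min.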

[13] = qHTS assay to identify small molecule antagonists of the farnesoid-X-receptor (FXR) signaling pathway - cell viability counter screen (AID 743221; active = well fitted cell-killing curve with a large enough effect in the repeat runs, not every such curve was filed as active; also: nearly all actives have a fitted effect of over 50% in size)
Procedure, shortened: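 In GeneBLAzer FXR-UAS-bla HEK 293T cells stimulated with 50 uM chenodeoxycholic acid (final), compounds acted for 16 h at 37 C. Viability was assessed afterwards by CellTiter-Glo luminescence.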

[14] = target: Vitamin D3 receptor (Homo sapiens) (UniProt P11473); assay: qHTS assay to identify small molecule agonists of the vitamin D receptor (VDR) signaling pathway (AID 743222; calls by dose curve)
Vitamin D3 receptor (Homo sapiens), sequence (P11473 whole entry, looked up): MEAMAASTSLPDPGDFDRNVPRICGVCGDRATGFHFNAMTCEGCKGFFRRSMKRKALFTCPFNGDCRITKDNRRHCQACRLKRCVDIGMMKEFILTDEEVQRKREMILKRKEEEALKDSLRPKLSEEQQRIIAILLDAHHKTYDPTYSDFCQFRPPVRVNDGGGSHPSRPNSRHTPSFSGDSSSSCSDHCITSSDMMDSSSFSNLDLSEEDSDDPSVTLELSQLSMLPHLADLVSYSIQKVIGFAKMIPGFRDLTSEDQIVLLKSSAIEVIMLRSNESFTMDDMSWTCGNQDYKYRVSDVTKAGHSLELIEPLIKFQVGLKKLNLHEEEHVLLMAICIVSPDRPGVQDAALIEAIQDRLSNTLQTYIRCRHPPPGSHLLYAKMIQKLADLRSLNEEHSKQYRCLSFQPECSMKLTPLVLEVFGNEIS
Procedure, shortened: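 VDR-bla cells were seeded, left 4 h, treated with compounds in DMSO for 16 h, incubated 2 h at RT with B/G FRET substrate, and read for fluorescence.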

[15] = target: Peroxisome proliferator-activated receptor delta (Homo sapiens) (UniProt Q03181); assay: qHTS assay to identify small molecule agonists of the peroxisome proliferator-activated receptor delta (PPARd) signaling pathway (AID 743212; calls by dose curve)
Peroxisome proliferator-activated receptor delta (Homo sapiens), sequence (Q03181 whole entry, looked up): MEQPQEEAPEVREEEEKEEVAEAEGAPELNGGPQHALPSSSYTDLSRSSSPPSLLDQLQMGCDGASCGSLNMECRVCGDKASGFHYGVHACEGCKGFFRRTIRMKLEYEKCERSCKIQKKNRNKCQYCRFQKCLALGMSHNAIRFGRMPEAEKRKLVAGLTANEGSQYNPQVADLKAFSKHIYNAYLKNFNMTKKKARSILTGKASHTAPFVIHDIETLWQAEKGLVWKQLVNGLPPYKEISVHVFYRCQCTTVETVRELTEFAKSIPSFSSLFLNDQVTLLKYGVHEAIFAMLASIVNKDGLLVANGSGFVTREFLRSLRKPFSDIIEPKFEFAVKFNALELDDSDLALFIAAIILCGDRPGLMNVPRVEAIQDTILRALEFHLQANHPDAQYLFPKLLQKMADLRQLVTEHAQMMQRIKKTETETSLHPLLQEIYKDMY
Procedure, shortened: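 HEK293H PPARd-bla cells; 5 h preincubation 37 C/5% CO2; compound (DMSO) 37 C; LiveBLAzer B/G FRET substrate 2 h RT; fluorescence intensity.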

[16] = target: Peroxisome proliferator-activated receptor delta (Homo sapiens) (UniProt Q03181); assay: qHTS assay to identify small molecule antagonists of the peroxisome proliferator-activated receptor delta (PPARd) signaling pathway (AID 743215; active = well fitted inhibition curve with a large enough effect in the signal ratio in the repeat runs, not every such curve was filed as active; the % refers to the signal ratio;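 also: cells stimulated with agonist L165041 at 300 nM final during compound exposure; series mostly up to about 62 µM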)
Procedure, shortened: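 With L165041 present at 300 nM final, compounds were incubated 17 h at 37 C on PPARd UAS-bla HEK293H cells. A FRET-based beta-lactamase substrate was then applied for 2 h at room temperature and fluorescence intensity recorded.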

[17] = target: Bile acid receptor (Homo sapiens) (UniProt Q96RI1); assay: qHTS assay to identify small molecule antagonists of the farnesoid-X-receptor (FXR) signaling pathway (AID 743217; active = well fitted inhibition curve with a large enough effect in the signal ratio in the repeat runs, not every such curve was filed as active; the % refers to the signal ratio)
Bile acid receptor (Homo sapiens), sequence (Q96RI1 whole entry, looked up): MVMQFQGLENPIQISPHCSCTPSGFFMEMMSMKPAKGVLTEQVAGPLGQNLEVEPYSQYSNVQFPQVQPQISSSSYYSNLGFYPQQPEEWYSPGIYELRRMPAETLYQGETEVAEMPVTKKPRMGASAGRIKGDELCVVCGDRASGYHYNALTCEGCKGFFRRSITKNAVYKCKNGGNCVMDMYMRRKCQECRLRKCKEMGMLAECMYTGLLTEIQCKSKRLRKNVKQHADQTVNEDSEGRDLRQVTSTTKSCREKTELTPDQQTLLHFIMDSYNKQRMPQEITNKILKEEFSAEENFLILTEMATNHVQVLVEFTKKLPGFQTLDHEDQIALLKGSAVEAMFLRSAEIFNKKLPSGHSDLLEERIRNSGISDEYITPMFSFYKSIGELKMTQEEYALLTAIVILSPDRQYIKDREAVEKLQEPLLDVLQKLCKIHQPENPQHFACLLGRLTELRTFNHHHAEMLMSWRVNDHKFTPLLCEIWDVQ
Procedure, shortened: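 In this cell-based antagonist screen, inhibition of CDCA-driven (50 uM final) UAS-beta-lactamase expression in HEK 293T cells was measured by FRET fluorescence following 16 h compound exposure at 37 °C.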

[18] = target: Bile acid receptor (Homo sapiens) (UniProt Q96RI1); assay: qHTS assay to identify small molecule agonists of the farnesoid-X-receptor (FXR) signaling pathway (AID 743220; active = well fitted activation curve with a large enough effect in the signal ratio in the repeat runs, not every such curve was filed as active; the % refers to the signal ratio)
Procedure, shortened: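 Beta-lactamase reporter under UAS control in GeneBLAzer FXR HEK 293T cells (5000/well) measured with LiveBLAzer FRET substrate after 2 h at room temperature. Compound exposure lasted 16 h at 37C.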

[19] = target: Vitamin D3 receptor (Homo sapiens) (UniProt P11473); assay: qHTS assay to identify small molecule antagonists of the vitamin D receptor (VDR) signaling pathway (AID 743223; active = well fitted inhibition curve with a large enough effect in the signal ratio in the repeat runs, not every such curve was filed as active; the % refers to the signal ratio)
Procedure, shortened: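 Agonist 1alpha,25-dihydroxyvitamin D3 (3 nM in well) was added with each compound to VDR-bla cells preincubated 4 h. Cells stood 16 h at 37C, then FRET substrate 2 h at room temperature; fluorescence intensity recorded.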

[20] = qHTS assay for small molecule agonists of the antioxidant response element (ARE) signaling pathway (AID 743202; active = well fitted activation curve with a large enough effect in the signal ratio in the repeat runs, not every such curve was filed as active; the % refers to the signal ratio; also: potency is read from the fitted curve at half-maximal effect)
Procedure, shortened: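 Quantitative high-throughput format in HepG2 cells bearing an integrated ARE-beta-lactamase reporter. Compound exposure lasted 16 h at 37 C, and fluorescence was read 2 h after adding LiveBLAzer B/G substrate at room temperature.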

Row | Structure (SMILES) | Potency [1] | Potency [2] | Potency [3] | Potency [4] | Potency [5] | outcome [6] | Potency [7] | Potency [8] | Potency [9] | Potency [10] | Potency [11] | Potency [12] | Potency [13] | outcome [14] | outcome [15] | outcome [16] | outcome [17] | outcome [18] | Potency [19] | Potency [20]
1 | Cc1nc2ccccc2n1Cc1ccc(Cl)cc1 | inactive | inactive | inactive | inactive | inactive | inactive | inactive | – | – | – | – | – | – | – | – | – | – | – | – | –
2 | Cc1c(Cn2ccnc2)c2ccccc2n1CCC(=O)O | inactive | – | – | inactive | inactive | inactive | inactive | inactive | inactive | inactive | inactive | inactive | inactive | inactive | – | – | – | – | – | –
3 | N=C(N=C(N)N)N1CCOCC1 | inactive | inactive | – | – | inactive | inactive | inactive | inactive | – | inactive | inactive | – | – | – | inactive | inactive | inactive | inactive | – | –
4 | CNCC[C@@H](Oc1ccccc1C)c1ccccc1 | inactive | inactive | – | inactive | – | inactive | – | – | – | inactive | inactive | – | – | inactive | – | inactive | – | – | inactive | –
5 | O=C(Cl)c1ccc([N+](=O)[O-])cc1 | inactive | – | – | inactive | inactive | inactive | inactive | inactive | inactive | inactive | inactive | inactive | inactive | – | inactive | inactive | – | – | – | inactive
6 | Cc1cccc(OCCOc2cccc(C)c2)c1 | inactive | – | inactive | inactive | inactive | inactive | inactive | inactive | inactive | inactive | inactive | inactive | inactive | – | inactive | inactive | – | – | – | inactive
7 | Cc1cccc(C(C)(C)C)c1O | inactive | – | inactive | inactive | inactive | inactive | inactive | inactive | inactive | inactive | inactive | inactive | – | inactive | – | – | – | – | inactive | inactive
8 | Nc1ccc(C(=O)Nc2ccccc2N)cc1 | inactive | 26.6 µM (active) | – | inactive | inactive | – | inactive | inactive | – | – | – | – | inactive | – | – | – | – | – | inactive | –
9 | CCOc1ccc2[nH]cc(C(=O)NCc3ccccc3)c(=O)c2n1 | inactive | – | inactive | inactive | inactive | inactive | inactive | inactive | inactive | inactive | inactive | – | – | inactive | inactive | inactive | inactive | inactive | – | 15.4 µM (active)
10 | N#CCCNCCC#N | inactive | – | – | inactive | inactive | inactive | inactive | inactive | inactive | inactive | inactive | inactive | inactive | inactive | – | inactive | – | – | – | inactive
11 | CCCCCCCCCCCCC(=O)O | inactive | inactive | – | inactive | – | – | – | inactive | – | inactive | inactive | – | inactive | – | – | – | – | – | – | –
12 | COCCCCCCCCOCCC[Si](C)(O[Si](C)(C)C)O[Si](C)(C)C | 30.6 µM (active) | inactive | – | – | 38.9 µM (active) | – | – | – | – | – | 15.5 µM (active) | – | inactive | inactive | inactive | – | – | – | inactive | –
13 | O=C1[C@H](CC[C@H](O)c2ccc(F)cc2)[C@@H](c2ccc(O)cc2)N1c1ccc(F)cc1 | inactive | – | inactive | inactive | inactive | inactive | inactive | inactive | – | – | inactive | – | – | inactive | – | inactive | – | – | inactive | –
14 | Cc1ncsc1CCO | inactive | inactive | – | – | inactive | inactive | inactive | inactive | – | inactive | inactive | – | – | inactive | inactive | inactive | inactive | inactive | – | inactive
15 | CCN(CC)CCOC(=O)C1(c2ccccc2)CCCC1 | inactive | – | inactive | inactive | inactive | inactive | inactive | inactive | inactive | inactive | inactive | inactive | inactive | – | inactive | inactive | inactive | inactive | – | inactive
16 | Nc1nc(CC(=O)O)cs1 | inactive | – | inactive | inactive | inactive | inactive | inactive | inactive | inactive | inactive | inactive | – | inactive | inactive | inactive | inactive | – | – | inactive | inactive
17 | Cn1sccc1=O | – | inactive | inactive | inactive | inactive | – | inactive | inactive | inactive | inactive | inactive | inactive | inactive | – | inactive | inactive | – | – | inactive | –
18 | CC(C)(Oc1ccc(Cl)cc1)C(=O)OCCCOC(=O)C(C)(C)Oc1ccc(Cl)cc1 | – | – | – | inactive | inactive | inactive | inactive | – | – | inactive | inactive | – | inactive | inactive | – | inactive | – | – | inactive | inactive
19 | O=C1Nc2cc(Cl)ccc2Oc2ccccc21 | – | – | – | inactive | inactive | inactive | inactive | – | inactive | inactive | inactive | inactive | inactive | inactive | inactive | inactive | – | inactive | inactive | –
20 | CCC(C)N(C)C(=O)c1cc2ccccc2c(-c2ccccc2Cl)n1 (stereo unspecified) | – | inactive | – | inactive | inactive | inactive | inactive | inactive | inactive | inactive | inactive | inactive | – | – | inactive | inactive | – | – | – | –
21 | COc1ccc([C@@H]2Sc3ccccc3N(CCN(C)C)C(=O)[C@@H]2OC(C)=O)cc1 | – | – | – | inactive | inactive | inactive | inactive | inactive | – | inactive | – | inactive | – | inactive | – | inactive | – | – | inactive | inactive
